Results on five molecules are retold here after PubChem BioAssay AID2006 (Sanford-Burnham Center for Chemical Genomics, 2009).

The whole screen tested about 290,000 compounds, of which about 1,000 (0.34%) were called active. No stated cut-off is given here; in the data, active means inhibition above about 50% (passing the limit was not always enough); inconclusive means no clear call, values can overlap the other calls. Many of the other results were omitted from the sample, so actives are more common in it than they were.

The experiment deals with SUMO-conjugating enzyme UBC9 (Homo sapiens) (UniProt P63279). As to the kind of experiment: inhibitors of in vitro SUMOylation cascade, primary screen, biochemical, HTRF, uHTS (AID 2006). Conditions: HTRF SUMOylation assay, SAE1/SAE2 + UBC9, in vitro; at 35 µM; stronger effect = higher value. In general terms: Time-resolved FRET reads energy transfer from a long-lived donor to a nearby acceptor.
Sequence of SUMO-conjugating enzyme UBC9 (Homo sapiens) (P63279 whole entry, looked up): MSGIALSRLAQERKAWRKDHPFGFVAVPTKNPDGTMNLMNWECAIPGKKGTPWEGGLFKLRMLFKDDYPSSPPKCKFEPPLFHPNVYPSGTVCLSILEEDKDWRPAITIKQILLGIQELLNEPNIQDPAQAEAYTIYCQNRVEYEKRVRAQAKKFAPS
In general, inhibition refers to the drop in the measured response relative to a control, in per cent. `CC(c1ccccc1)(c1ccccc1)c1ccncc1`: the inhibition is 4.4% (inactive).

`COc1cccc(N2C(=O)NC(=O)/C(=C\c3ccc([N+](=O)[O-])s3)C2=O)c1`: the inhibition was 41.7% (inactive). For `O=C1NC(=O)N(c2ccccc2)C(=O)/C1=C/c1ccc([N+](=O)[O-])s1`, the inhibition was 51.6% (active).

As to `Cc1cccc(N2C(=O)NC(=O)/C(=C\c3cnn(-c4ccccc4)c3)C2=O)c1`, the inhibition is -3.4% (inactive). Regarding `CC1CCC(N(C)C2CCN(C)CC2)CC1` (stereo not given), the inhibition was 9.4% (inactive).
